Inconclusive results are not listed. The source made the active and inactive calls. The calls were made as follows: active = hit-call score of the fitted dose curve at least 0.9, where 1 is the maximum; inconclusive = response in the unintended direction; inactive = score below 0.9.
Each compound was assayed on Glyceraldehyde-3-phosphate dehydrogenase (Homo sapiens) (UniProt P04406) (assay: CLD_GAPDH_48hr: CellzDirect (CLD) Gene Expression Assay for Baseline Control (Glyceraldehyde 3-phosphate dehydrogenase) at 48 hours (AID 2283706);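 also: active means higher GAPDH mRNA than DMSO vehicle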).
Glyceraldehyde-3-phosphate dehydrogenase (Homo sapiens), sequence (P04406 whole entry, looked up): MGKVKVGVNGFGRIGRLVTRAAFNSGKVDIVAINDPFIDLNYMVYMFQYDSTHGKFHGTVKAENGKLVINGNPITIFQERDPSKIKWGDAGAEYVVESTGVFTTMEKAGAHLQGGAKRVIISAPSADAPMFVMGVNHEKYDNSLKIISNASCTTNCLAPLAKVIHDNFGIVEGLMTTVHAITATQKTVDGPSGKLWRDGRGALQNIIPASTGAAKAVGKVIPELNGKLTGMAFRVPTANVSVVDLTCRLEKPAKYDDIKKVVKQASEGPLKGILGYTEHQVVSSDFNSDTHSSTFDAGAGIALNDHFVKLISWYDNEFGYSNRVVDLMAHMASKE
Protocol: CLD_48hr is a cell-based, multiplexed-readout assay that uses hepatocyte, a human liver primary cell, with measurements taken at 48 hours after chemical dosing in a 96-well plate.CLD_GAPDH_48hr is one of 16 assay component(s) measured or calculated from the CLD_48hr assay. It is designed to make measurements of mRNA induction, a form of inducible reporter, as detected with chemiluminescence signals by Quantitative Nuclease Protection Assay (qNPA) technology.Data from the assay component CLD_GAPDH_48hr was analyzed at the endpoint, CLD_GAPDH_48hr, in the positive analysis fitting direction relative to DMSO as the negative control and baseline of activity. Using a type of inducible reporter, gain-of-signal activity can be used to understand changes in the reporter gene as they relate to the gene GAPDH. Furthermore, this assay endpoint can be referred to as a secondary readout, because this assay has produced multiple assay endpoints where this one serves a background control function. To generalize the intended target to other relatable targets, this assay endpoint is annotated to the background measurement intended target family, where subfamily is baseline control.
Human hepatocyte cultures were treated daily for two consecutive days with fresh dosing solutions containing appropriate concentrations of the 320 ToxCast chemicals (chemical identities were blinded to CellzDirect and other ToxCast collaborators), vehicle control (0.2% DMSO), and positive control inducers as summarized in Table 1. Due to the large number of treatment groups and chemicals examined, the ToxCast chemicals were divided into two groups (spanning two independent cultures of hepatocytes from separate donor preparations (Hu778: ToxCast plates 1 and 2; Hu776: ToxCast plates 3 and 4). Each preparation of human hepatocyte cultures was treated with respective vehicle control, medium only control, set of six positive controls/reference chemicals for the five hepatic receptor pathways, and a subset of eight of the ToxCast chemicals (indoxacarb, pyrithiobac-sodium, norflurazon, cyhalofop-butyl, methomyl, thiram, acetochlor, and propiconazole). These replicate data, coupled with internal replicates designed within the blinded ToxCast chemical library, provided additional data to evaluate interindividual differences between hepatocyte preparations and their potential impact on chemical profiles.Cell morphology and integrity were evaluated using phase-contrast microscopy as an indicator of hepatocyte cell health (Tyson & Green, 1987). Cultures for each treatment group (i.e., media, vehicle [0.2% DMSO], positive control inducers [multiple concentrations], and the ToxCast chemicals [multiple concentrations]) were observed and cell morphology was assessed relative to vehicle control cultures at each harvest time point (0, 6, 24, or 48 h). […] Images were evaluated at the conclusion of the study to assess changes in cell integrity and account for the effects of chemical exposure on uncharacteristic changes in concentration-dependent gene expression profiles. The results from these determinations of apparent cytotoxicity were annotated (yes/no) alongside the corresponding qNPA data for reference.At the conclusion of each treatment period, hepatocyte cultures (96-well) were washed with 1 volume of HBSS, lysed by addition of 25 ul ArrayPlate lysis buffer (HTG, Tucson, AZ), and 70 ul/well of Denaturation Oil, denatured by incubation at 95C for 10 min, and frozen at approximately -70C until analysis by nuclease protection assay (qNPA) (Roberts et al., 2007). For qNPA analysis, cell lysates were thawed at 50C for approximately 30 min, qNPA probes were added, and samples were incubated at 95C for 10 min to begin the detection process by denaturing the target RNA, dissociating the duplexes and secondary structure hybridization. At the conclusion of the hybridization period, S1 nuclease reagent was added to each sample to digest all nonprotected nucleotides at 50C for 60-90 min. […]
In the case of `CCCCNC(=O)n1c(NC(=O)OC)nc2ccccc21`, the outcome is reported as “inactive”.
In the case of `CCCCNC(=O)OCC#CI`, the outcome is reported as “inactive”.
In the case of `N#Cc1nn(-c2c(Cl)cc(C(F)(F)F)cc2Cl)c(N)c1S(=O)C(F)(F)F` (configuration not stated), the outcome is reported as “inactive”.
For `C=CC1(C)OC(=O)N(c2cc(Cl)cc(Cl)c2)C1=O` (configuration not stated), the outcome was “inactive”.
For `CCNc1nc(Cl)nc(NCC)n1`, the outcome was “inactive”.
`COP(=S)(OC)Oc1nc(Cl)c(Cl)cc1Cl` was tested, and the outcome was “inactive”.
In the case of `COc1nc(C)nc(NC(=O)NS(=O)(=O)c2ccccc2Cl)n1`, the outcome is reported as “inactive”.
In the case of `CCNc1nc(Cl)nc(NC(C)C)n1`, the outcome is reported as “inactive”.
In the case of `CC1COC(Cn2cncn2)(c2ccc(Oc3ccc(Cl)cc3)cc2Cl)O1` (configuration not stated), the outcome is reported as “inactive”.
`CCON=C(CC)C1=C(O)CC(c2c(C)cc(C)cc2C)CC1=O` (configuration not stated) was tested, and the outcome was “inactive”.
`CCOC(=O)CC(SP(=S)(OC)OC)C(=O)OCC` (configuration not stated) was tested, and the outcome was “inactive”.
For `CC(C)(C)c1ccc(CSc2cnn(C(C)(C)C)c(=O)c2Cl)cc1`, the outcome was “inactive”.
In the case of `Cc1ccc(-c2c(Cl)nc(C#N)n2S(=O)(=O)N(C)C)cc1`, the outcome is reported as “inactive”.
In the case of `CN(C)C(=S)SSC(=S)N(C)C`, the outcome is reported as “inactive”.
In the case of `CNC(=O)ON=CC(C)(C)SC`, the outcome is reported as “inactive”.
With `COC(=O)C(C)Oc1ccc(Oc2ccc(Cl)cc2Cl)cc1` (configuration not stated) the outcome was “inactive”.
In the case of `CCCCC(CC)COC(=O)c1ccccc1C(=O)OCC(CC)CCCC` (configuration not stated), the outcome is reported as “inactive”.
For `N#Cc1cc(Br)c(O)c(Br)c1`, the outcome was “inactive”.
With `CNC(=S)S` the outcome was “inactive”.
`O=C(O)COc1nc(Cl)c(Cl)cc1Cl` was tested, and the outcome was “inactive”.
In the case of `CCCCOC(=O)c1ccccc1C(=O)OCCCC`, the outcome is reported as “inactive”.
For `CC(Oc1ccc(Cl)cc1Cl)C(=O)O` (configuration not stated), the outcome was “inactive”.

Reference: PubChem BioAssay (EPA / NIEHS)
